# Article PMC7862700, “An all-to-all approach to the identification of sequence-specific readers for epigenetic DNA modifications on cytosine”
# How the values were obtained:
# Assay in all cases: DAPPL (digital affinity profiling via proximity ligation, sequencing); 10 mM Tris-HCl pH 7.5, 50 mM NaCl, 1 mM DTT, 4% glycerol, room temperature, 30 min; GST-TFs on glutathione beads, 16-mer random dsDNA library, 0.1% formaldehyde crosslink after washing; high values mean tight binding
# [1] = molecular target: T1, FLI1 (Homo sapiens, UniProt Q01543 1-452); settings: protein: recombinant; tags: N-terminal GST; dsDNA, one strand shown
# T1 sequence: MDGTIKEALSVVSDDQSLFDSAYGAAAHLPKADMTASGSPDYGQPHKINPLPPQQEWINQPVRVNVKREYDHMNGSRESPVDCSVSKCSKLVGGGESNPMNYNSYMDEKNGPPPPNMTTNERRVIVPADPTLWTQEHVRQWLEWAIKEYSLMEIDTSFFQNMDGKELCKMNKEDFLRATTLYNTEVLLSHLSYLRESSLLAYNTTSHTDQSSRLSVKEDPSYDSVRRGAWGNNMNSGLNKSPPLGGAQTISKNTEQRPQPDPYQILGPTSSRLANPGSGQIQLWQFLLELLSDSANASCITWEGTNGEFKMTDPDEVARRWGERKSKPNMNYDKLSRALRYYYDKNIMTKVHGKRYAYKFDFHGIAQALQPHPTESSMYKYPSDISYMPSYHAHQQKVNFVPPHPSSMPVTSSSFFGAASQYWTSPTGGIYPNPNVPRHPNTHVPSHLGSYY
# Procedure, shortened: (§1)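 Yeast served to express human transcription factors as GST fusions, which were then captured on glutathione beads and labelled with DNA barcodes. Pooled with a tag-only sample, they were incubated with 200 nmole of a 16-mer random double-stranded DNA library for 30 min at room temperature in Tris/NaCl/DTT/glycerol buffer, washed, crosslinked with 0.1% formaldehyde, ligated by proximity, amplified by PCR and sequenced. Dividing each hexamer's read frequency for a factor by its frequency for the tag-only sample gives the binding signal.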
# [2] = molecular target: T2, ELK1 (Homo sapiens, UniProt P19419 1-428); settings: protein: recombinant; tags: N-terminal GST; dsDNA, one strand shown
# T2 sequence: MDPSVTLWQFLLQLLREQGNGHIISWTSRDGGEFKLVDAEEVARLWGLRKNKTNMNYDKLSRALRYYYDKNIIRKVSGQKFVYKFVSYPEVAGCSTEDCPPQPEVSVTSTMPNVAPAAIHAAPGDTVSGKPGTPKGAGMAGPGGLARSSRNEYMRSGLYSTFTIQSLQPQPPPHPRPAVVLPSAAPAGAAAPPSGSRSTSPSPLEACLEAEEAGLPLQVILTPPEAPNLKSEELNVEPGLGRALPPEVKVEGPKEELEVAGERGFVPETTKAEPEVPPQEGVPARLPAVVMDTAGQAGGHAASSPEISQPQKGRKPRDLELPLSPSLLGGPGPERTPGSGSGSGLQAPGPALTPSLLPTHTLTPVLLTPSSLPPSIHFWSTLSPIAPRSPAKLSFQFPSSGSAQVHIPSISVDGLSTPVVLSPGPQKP
# Procedure, shortened: as §1
# [3] = molecular target: T3, GABPA (Homo sapiens, UniProt Q06546 1-454); settings: protein: recombinant; tags: N-terminal GST; dsDNA, one strand shown
# T3 sequence: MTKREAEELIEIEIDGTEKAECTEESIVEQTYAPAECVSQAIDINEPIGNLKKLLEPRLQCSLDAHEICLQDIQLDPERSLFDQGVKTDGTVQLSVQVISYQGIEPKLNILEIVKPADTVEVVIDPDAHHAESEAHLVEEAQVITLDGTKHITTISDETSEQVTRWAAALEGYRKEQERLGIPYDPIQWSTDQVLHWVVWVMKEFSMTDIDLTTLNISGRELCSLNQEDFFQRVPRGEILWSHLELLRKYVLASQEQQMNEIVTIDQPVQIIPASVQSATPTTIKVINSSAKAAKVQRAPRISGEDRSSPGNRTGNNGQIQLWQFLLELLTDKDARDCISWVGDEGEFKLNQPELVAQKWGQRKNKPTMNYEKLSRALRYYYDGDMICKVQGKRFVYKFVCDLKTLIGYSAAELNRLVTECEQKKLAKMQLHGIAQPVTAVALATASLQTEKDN
# Procedure, shortened: as §1
# [4] = molecular target: T4, ERG (Homo sapiens, UniProt P11308 1-479); settings: protein: recombinant; tags: N-terminal GST; dsDNA, one strand shown
# T4 sequence: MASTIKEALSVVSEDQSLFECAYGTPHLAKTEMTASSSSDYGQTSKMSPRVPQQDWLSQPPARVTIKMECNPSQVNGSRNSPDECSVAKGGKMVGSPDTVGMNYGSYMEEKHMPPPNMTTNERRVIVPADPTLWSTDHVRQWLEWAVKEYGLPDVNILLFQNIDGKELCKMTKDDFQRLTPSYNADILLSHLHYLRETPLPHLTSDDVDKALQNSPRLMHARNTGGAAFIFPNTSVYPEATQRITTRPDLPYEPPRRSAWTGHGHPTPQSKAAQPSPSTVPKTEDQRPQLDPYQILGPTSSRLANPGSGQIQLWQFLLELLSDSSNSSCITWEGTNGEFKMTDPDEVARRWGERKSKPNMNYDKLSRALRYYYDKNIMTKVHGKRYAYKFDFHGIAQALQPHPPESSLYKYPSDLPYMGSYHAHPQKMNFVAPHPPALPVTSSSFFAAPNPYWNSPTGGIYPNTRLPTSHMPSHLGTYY
# Procedure, shortened: as §1
# [5] = molecular target: ELF1 (Homo sapiens, UniProt P32519 1-619); settings: protein: recombinant; tags: N-terminal GST; dsDNA, one strand shown
# Sequence of ELF1 (P32519 whole entry): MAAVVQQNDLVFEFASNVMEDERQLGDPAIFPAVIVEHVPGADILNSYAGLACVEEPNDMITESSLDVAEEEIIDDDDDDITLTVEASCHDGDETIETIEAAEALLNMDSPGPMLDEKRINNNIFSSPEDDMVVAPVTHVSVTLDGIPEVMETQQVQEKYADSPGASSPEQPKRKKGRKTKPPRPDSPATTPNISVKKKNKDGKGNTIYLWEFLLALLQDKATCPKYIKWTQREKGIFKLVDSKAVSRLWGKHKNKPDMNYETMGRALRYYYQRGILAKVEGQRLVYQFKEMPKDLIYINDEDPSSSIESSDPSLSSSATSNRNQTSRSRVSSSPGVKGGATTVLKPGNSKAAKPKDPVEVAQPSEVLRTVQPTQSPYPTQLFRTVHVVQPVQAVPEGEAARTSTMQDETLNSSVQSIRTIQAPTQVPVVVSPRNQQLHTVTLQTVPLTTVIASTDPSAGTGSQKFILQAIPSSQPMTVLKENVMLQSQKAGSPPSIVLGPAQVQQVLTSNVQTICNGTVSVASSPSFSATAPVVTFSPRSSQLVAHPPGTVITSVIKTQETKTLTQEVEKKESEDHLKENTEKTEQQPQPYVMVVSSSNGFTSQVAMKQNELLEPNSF
# Procedure, shortened: as §1
# [6] = molecular target: T5, EHF (Homo sapiens, UniProt Q9NZC4 1-300); settings: protein: recombinant; tags: N-terminal GST; dsDNA, one strand shown
# T5 sequence: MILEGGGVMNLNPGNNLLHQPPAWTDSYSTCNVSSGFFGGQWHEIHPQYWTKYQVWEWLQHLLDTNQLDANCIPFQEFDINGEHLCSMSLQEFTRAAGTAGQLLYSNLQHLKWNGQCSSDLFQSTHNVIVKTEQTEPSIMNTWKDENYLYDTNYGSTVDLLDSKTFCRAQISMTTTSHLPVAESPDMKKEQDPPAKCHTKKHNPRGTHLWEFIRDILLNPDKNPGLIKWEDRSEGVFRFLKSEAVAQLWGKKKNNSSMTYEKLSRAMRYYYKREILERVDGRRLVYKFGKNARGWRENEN
# Procedure, shortened: as §1
# [7] = molecular target: SPI1 (Homo sapiens, UniProt P17947 1-270); settings: protein: recombinant; tags: N-terminal GST; dsDNA, one strand shown
# Procedure, shortened: as §1
# [8] = molecular target: SPIB (Homo sapiens, UniProt Q01892 1-262); settings: protein: recombinant; tags: N-terminal GST; dsDNA, one strand shown
# Sequence of SPIB (Q01892 whole entry): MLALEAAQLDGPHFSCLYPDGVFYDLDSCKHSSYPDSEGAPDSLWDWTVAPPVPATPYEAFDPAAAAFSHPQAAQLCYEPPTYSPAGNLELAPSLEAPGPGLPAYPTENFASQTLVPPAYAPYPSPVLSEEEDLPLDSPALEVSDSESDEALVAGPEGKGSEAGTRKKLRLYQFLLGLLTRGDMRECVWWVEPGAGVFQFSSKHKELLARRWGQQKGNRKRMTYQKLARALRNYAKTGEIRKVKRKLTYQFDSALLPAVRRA
# Procedure, shortened: as §1
# [9] = molecular target: T6, ELK3 (Homo sapiens, UniProt P41970 1-407); settings: protein: recombinant; tags: N-terminal GST; dsDNA, one strand shown
# T6 sequence: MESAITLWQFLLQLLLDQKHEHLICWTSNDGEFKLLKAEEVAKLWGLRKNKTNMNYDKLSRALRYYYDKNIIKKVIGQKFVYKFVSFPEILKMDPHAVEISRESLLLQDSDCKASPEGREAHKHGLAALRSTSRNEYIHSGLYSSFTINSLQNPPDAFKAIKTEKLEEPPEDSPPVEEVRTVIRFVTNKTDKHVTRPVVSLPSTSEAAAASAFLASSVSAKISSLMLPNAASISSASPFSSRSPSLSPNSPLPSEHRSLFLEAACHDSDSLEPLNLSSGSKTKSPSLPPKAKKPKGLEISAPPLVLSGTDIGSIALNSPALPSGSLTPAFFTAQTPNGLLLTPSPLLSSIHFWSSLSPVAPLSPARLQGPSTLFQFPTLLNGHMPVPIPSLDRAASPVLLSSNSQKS
# Procedure, shortened: as §1
# [10] = molecular target: T7, FEV (Homo sapiens, UniProt Q99581 1-238); settings: protein: recombinant; tags: N-terminal GST; dsDNA, one strand shown
# T7 sequence: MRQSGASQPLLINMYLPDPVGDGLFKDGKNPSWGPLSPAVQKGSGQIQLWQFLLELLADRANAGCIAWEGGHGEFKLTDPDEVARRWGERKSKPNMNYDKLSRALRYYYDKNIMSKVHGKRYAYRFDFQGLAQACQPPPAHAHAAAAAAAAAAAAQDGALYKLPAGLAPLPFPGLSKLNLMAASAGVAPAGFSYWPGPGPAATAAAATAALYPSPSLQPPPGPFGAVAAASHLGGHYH
# Procedure, shortened: as §1
# [11] = molecular target: ETV5 (Homo sapiens, UniProt P41161 1-510); settings: protein: recombinant; tags: N-terminal GST; dsDNA, one strand shown
# Sequence of ETV5 (P41161 whole entry): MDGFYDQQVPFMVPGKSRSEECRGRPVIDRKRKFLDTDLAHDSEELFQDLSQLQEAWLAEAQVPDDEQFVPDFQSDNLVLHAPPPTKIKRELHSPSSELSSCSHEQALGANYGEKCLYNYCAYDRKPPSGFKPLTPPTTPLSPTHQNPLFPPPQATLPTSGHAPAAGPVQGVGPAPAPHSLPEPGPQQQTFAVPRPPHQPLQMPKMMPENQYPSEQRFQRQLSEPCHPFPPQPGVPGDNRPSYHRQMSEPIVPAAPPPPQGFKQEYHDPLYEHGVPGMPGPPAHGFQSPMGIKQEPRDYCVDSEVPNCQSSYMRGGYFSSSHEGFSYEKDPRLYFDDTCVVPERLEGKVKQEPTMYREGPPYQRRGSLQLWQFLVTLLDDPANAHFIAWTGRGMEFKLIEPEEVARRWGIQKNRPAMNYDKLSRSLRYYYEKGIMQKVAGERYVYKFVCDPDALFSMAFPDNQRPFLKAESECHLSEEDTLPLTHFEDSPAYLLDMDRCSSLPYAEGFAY
# Procedure, shortened: as §1
# [12] = molecular target: HSF1 (Homo sapiens, UniProt Q00613 1-529); settings: protein: recombinant; tags: N-terminal GST; chain copies: 3; dsDNA, one strand shown
# Sequence of HSF1 (Q00613 whole entry): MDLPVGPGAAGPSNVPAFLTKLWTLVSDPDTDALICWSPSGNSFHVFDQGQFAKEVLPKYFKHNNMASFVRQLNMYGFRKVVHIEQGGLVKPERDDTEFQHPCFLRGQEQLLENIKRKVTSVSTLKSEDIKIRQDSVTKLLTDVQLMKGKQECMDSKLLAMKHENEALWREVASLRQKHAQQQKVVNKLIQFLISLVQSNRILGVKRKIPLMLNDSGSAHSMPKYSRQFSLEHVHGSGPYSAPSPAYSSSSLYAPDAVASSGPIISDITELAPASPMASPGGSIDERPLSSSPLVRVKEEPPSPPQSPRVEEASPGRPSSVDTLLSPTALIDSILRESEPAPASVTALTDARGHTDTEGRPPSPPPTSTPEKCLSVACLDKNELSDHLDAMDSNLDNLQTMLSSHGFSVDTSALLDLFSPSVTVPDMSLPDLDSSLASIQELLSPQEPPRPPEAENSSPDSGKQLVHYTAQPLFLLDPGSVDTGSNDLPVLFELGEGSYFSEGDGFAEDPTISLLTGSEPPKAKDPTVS
# Procedure, shortened: as §1
# [13] = molecular target: T8, SPIC (Homo sapiens, UniProt Q8N5J4 1-248); settings: protein: recombinant; tags: N-terminal GST; dsDNA, one strand shown
# T8 sequence: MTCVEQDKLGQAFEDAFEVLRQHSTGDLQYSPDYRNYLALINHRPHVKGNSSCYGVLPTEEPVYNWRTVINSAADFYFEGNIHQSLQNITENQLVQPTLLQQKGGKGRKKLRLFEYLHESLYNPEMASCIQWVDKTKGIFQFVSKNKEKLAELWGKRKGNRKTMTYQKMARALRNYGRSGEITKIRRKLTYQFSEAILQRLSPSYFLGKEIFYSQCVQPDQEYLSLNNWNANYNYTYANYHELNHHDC
# Procedure, shortened: as §1
# [14] = molecular target: ELF4 (Homo sapiens, UniProt Q99607 1-663); settings: protein: recombinant; tags: N-terminal GST; dsDNA, one strand shown
# Sequence of ELF4 (Q99607 whole entry): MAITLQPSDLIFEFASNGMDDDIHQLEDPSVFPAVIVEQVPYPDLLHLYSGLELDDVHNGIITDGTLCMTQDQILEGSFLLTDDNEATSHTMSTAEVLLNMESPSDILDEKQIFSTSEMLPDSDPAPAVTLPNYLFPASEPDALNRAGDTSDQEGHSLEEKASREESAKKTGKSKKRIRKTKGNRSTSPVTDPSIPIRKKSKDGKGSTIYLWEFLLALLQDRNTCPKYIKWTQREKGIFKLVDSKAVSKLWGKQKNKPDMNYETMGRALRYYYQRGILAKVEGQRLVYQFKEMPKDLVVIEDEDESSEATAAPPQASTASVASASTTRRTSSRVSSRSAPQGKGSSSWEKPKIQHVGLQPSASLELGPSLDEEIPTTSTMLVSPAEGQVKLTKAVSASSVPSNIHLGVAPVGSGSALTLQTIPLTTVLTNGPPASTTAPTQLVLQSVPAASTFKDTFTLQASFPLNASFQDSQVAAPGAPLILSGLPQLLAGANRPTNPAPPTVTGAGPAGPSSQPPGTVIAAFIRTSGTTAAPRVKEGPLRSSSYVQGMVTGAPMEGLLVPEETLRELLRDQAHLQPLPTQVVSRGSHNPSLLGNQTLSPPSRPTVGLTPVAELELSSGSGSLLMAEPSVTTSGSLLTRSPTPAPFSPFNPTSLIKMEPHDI
# Procedure, shortened: as §1
# [15] = molecular target: T9, ELK4 (Homo sapiens, UniProt P28324-2 1-405); settings: protein: recombinant; tags: N-terminal GST; dsDNA, one strand shown
# T9 sequence: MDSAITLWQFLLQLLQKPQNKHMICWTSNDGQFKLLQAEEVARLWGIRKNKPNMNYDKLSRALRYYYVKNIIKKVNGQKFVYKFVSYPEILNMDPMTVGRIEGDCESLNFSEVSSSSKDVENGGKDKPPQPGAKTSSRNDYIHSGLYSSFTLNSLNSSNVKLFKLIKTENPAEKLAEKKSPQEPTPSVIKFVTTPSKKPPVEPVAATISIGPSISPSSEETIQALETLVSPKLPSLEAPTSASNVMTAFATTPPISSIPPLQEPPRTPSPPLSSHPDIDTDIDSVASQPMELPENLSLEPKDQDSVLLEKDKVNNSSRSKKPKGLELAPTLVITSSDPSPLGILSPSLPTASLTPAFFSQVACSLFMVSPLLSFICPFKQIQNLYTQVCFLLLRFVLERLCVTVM
# Procedure, shortened: as §1
# [16] = molecular target: T10, ETV2 (Homo sapiens, UniProt O00321 1-342); settings: protein: recombinant; tags: N-terminal GST; dsDNA, one strand shown
# T10 sequence: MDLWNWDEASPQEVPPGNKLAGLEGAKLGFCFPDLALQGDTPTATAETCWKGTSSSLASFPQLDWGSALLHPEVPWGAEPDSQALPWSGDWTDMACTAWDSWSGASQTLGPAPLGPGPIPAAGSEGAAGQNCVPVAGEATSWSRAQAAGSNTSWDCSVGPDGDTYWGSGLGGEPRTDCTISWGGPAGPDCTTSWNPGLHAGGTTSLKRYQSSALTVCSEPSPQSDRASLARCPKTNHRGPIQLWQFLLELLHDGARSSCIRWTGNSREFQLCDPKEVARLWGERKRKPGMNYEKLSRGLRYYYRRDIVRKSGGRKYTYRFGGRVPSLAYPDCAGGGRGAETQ
# Procedure, shortened: as §1
# [17] = molecular target: T11, ELF3 (Homo sapiens, UniProt P78545 1-371); settings: protein: recombinant; tags: N-terminal GST; dsDNA, one strand shown
# T11 sequence: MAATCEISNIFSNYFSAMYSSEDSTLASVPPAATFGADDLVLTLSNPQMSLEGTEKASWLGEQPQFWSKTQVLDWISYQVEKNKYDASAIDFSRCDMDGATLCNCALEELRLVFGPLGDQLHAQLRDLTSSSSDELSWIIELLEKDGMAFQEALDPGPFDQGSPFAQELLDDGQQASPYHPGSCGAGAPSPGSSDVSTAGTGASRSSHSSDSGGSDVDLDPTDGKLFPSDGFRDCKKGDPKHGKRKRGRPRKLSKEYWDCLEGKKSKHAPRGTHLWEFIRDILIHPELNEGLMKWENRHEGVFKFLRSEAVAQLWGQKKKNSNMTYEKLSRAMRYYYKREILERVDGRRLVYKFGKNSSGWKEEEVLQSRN
# Procedure, shortened: as §1
# [18] = molecular target: CRX (Homo sapiens, UniProt O43186 1-299); settings: protein: recombinant; tags: N-terminal GST; dsDNA, one strand shown
# Sequence of CRX (O43186 whole entry): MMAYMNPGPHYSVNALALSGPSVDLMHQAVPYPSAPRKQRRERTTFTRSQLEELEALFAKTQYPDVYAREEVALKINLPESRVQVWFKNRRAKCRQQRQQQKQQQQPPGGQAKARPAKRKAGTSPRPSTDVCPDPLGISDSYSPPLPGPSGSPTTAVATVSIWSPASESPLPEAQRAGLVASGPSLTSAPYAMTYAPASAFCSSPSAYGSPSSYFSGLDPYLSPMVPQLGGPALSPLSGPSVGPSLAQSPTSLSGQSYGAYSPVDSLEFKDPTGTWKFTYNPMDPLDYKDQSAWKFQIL
# Procedure, shortened: as §1
# [19] = molecular target: ETV1 (Homo sapiens, UniProt P50549 1-477); settings: protein: recombinant; tags: N-terminal GST; dsDNA, one strand shown
# Sequence of ETV1 (P50549 whole entry): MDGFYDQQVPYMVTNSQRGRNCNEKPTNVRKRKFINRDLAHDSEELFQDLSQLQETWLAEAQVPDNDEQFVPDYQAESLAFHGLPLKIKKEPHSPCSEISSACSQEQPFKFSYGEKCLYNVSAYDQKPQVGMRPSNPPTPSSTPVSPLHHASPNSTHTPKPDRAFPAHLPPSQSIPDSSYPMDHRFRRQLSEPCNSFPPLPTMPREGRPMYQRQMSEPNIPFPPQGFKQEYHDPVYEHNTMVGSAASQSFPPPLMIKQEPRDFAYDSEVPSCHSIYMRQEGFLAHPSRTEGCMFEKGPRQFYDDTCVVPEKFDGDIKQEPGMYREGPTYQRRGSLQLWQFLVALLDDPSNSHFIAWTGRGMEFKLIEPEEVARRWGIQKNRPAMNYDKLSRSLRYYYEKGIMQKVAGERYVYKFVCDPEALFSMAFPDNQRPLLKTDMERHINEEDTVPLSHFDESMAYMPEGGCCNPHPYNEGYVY
# Procedure, shortened: as §1
sequence,measurement,setting,value
TCTGAT,binding signal,[1],"1.15 fold enrichment (6-mer frequency, TF over GST control)"
same,binding signal,[2],"1.21 fold enrichment (6-mer frequency, TF over GST control)"
same,binding signal,[3],"1.29 fold enrichment (6-mer frequency, TF over GST control)"
same,binding signal,[4],"1.1 fold enrichment (6-mer frequency, TF over GST control)"
same,binding signal,[5],"1.27 fold enrichment (6-mer frequency, TF over GST control)"
same,binding signal,[6],"1.25 fold enrichment (6-mer frequency, TF over GST control)"
same,binding signal,[7],"1.11 fold enrichment (6-mer frequency, TF over GST control)"
same,binding signal,[8],"1.31 fold enrichment (6-mer frequency, TF over GST control)"
same,binding signal,[9],"1.14 fold enrichment (6-mer frequency, TF over GST control)"
same,binding signal,[10],"1.18 fold enrichment (6-mer frequency, TF over GST control)"
same,binding signal,[11],"1.23 fold enrichment (6-mer frequency, TF over GST control)"
same,binding signal,[12],"1.28 fold enrichment (6-mer frequency, TF over GST control)"
same,binding signal,[13],"1.26 fold enrichment (6-mer frequency, TF over GST control)"
same,binding signal,[14],"1.24 fold enrichment (6-mer frequency, TF over GST control)"
same,binding signal,[15],"1.19 fold enrichment (6-mer frequency, TF over GST control)"
same,binding signal,[16],"1.11 fold enrichment (6-mer frequency, TF over GST control)"
same,binding signal,[17],"1.17 fold enrichment (6-mer frequency, TF over GST control)"
same,binding signal,[18],"1.55 fold enrichment (6-mer frequency, TF over GST control)"
same,binding signal,[19],"1.15 fold enrichment (6-mer frequency, TF over GST control)"
